In publication PMC7862700, “An all-to-all approach to the identification of sequence-specific readers for epigenetic DNA modifications on cytosine”:

How the values were obtained:
Experiment in all cases: DAPPL (digital affinity profiling via proximity ligation, sequencing); 10 mM Tris-HCl pH 7.5, 50 mM NaCl, 1 mM DTT, 4% glycerol, room temperature, 30 min; GST-TFs on glutathione beads, 16-mer random dsDNA library, 0.1% formaldehyde crosslink after washing; high values mean tight binding
Conditions in all cases: protein: recombinant; tags: N-terminal GST; dsDNA, one strand shown
GABPA = target: T1, GABPA (Homo sapiens, UniProt Q06546 1-454)
T1 sequence: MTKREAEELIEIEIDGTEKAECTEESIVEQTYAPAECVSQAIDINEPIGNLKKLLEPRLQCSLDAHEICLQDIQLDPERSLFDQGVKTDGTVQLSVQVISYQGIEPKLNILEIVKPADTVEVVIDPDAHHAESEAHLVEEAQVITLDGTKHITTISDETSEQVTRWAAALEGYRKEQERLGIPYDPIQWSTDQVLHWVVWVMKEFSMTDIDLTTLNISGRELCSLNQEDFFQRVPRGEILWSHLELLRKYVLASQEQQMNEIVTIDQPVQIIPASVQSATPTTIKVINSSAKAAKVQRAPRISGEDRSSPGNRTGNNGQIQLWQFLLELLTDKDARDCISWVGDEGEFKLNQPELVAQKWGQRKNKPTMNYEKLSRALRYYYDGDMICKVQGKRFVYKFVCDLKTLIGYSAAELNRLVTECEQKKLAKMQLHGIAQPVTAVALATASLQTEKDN
In short: (§1)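 Human transcription factors were made in yeast as GST fusions, captured on glutathione beads and barcoded with DNA. With a tag-only sample included, the pool was incubated with 200 nmole of a random double-stranded 16-mer DNA library in Tris/NaCl/DTT/glycerol buffer at room temperature for 30 min, then crosslinked with 0.1% formaldehyde after washing, ligated by proximity, amplified and sequenced. For binding signal, each hexamer's read frequency for a factor is divided by its frequency for the tag-only sample.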

ERG = target: T2, ERG (Homo sapiens, UniProt P11308 1-479)
T2 sequence: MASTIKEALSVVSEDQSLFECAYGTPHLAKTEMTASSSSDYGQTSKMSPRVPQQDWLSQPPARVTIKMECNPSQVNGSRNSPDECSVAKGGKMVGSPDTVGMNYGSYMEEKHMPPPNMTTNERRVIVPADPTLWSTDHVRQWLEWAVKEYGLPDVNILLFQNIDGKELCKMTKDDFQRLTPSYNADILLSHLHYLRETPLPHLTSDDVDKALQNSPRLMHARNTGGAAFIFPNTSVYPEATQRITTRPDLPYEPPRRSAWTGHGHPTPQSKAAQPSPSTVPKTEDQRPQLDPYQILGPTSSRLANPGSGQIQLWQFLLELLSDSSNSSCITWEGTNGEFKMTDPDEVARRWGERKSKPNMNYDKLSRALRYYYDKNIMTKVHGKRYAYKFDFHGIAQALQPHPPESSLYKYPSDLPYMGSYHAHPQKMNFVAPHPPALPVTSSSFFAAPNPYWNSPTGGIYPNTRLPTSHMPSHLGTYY
In short: as §1

ELF1 = ELF1 (Homo sapiens, UniProt P32519 1-619)
ELF1, sequence (P32519 whole entry): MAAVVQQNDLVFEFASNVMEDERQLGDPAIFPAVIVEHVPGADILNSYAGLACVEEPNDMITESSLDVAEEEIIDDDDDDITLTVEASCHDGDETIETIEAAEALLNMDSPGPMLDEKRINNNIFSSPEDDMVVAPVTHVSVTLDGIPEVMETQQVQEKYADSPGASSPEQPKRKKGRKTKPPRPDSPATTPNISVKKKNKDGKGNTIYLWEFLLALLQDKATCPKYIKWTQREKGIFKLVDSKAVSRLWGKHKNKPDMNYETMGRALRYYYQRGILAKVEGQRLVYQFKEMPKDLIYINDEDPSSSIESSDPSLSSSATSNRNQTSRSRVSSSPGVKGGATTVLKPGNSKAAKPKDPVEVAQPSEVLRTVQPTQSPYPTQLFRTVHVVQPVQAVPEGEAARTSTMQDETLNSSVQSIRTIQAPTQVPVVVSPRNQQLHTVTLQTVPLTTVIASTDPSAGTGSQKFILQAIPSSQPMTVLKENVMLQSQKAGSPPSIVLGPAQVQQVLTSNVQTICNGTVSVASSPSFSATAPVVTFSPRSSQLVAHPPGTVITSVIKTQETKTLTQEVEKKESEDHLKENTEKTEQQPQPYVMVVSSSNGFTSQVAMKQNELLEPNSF
In short: as §1

EHF = target: T3, EHF (Homo sapiens, UniProt Q9NZC4 1-300)
T3 sequence: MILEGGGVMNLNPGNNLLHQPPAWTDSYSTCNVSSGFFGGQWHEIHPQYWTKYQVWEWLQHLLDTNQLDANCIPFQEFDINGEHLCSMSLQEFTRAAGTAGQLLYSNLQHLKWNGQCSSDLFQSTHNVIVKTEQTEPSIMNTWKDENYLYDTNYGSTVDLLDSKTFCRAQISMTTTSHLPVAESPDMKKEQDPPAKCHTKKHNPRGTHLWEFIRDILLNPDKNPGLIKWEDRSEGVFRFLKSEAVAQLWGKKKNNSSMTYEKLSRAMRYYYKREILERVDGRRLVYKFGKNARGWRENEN
In short: as §1

SPIC = target: T4, SPIC (Homo sapiens, UniProt Q8N5J4 1-248)
T4 sequence: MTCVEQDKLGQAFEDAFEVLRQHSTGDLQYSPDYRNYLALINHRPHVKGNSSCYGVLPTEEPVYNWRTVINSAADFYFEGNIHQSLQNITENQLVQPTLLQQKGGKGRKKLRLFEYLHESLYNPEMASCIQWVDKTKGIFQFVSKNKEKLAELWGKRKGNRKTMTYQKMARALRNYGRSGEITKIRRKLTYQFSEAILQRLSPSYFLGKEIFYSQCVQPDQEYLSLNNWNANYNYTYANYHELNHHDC
In short: as §1

ETV1 = ETV1 (Homo sapiens, UniProt P50549 1-477)
ETV1, sequence (P50549 whole entry): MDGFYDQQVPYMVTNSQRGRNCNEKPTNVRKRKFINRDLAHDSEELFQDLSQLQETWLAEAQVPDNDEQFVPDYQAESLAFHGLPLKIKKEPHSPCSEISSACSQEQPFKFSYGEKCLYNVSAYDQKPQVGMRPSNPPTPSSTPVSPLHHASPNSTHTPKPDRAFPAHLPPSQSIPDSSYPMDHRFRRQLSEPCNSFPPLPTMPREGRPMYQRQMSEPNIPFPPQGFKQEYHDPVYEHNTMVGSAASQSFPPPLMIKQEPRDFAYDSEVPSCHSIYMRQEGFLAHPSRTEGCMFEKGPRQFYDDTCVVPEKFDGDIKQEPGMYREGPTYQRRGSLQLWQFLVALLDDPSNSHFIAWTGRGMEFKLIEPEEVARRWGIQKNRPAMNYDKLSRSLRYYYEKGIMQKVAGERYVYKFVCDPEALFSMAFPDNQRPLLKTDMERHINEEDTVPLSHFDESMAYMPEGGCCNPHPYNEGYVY
In short: as §1

ERF = target: T5, ERF (Homo sapiens, UniProt P50548 1-548)
T5 sequence: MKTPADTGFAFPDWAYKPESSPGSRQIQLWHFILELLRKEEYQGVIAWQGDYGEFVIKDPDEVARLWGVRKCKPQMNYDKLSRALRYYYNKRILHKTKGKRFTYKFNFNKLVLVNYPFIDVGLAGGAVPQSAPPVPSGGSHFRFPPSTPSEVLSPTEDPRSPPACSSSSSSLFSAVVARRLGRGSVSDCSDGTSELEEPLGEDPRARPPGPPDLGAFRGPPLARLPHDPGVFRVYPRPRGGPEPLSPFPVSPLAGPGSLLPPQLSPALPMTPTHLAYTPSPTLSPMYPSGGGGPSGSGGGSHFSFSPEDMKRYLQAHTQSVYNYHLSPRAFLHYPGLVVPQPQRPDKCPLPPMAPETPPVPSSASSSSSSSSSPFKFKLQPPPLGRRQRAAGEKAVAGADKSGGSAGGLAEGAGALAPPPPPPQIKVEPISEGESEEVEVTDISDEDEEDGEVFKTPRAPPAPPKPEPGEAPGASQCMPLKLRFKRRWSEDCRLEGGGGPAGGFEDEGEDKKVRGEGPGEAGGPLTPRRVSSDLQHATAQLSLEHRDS
In short: as §1

ETV3L = target: T6, ETV3L (Homo sapiens, UniProt Q6ZN32 1-361)
T6 sequence: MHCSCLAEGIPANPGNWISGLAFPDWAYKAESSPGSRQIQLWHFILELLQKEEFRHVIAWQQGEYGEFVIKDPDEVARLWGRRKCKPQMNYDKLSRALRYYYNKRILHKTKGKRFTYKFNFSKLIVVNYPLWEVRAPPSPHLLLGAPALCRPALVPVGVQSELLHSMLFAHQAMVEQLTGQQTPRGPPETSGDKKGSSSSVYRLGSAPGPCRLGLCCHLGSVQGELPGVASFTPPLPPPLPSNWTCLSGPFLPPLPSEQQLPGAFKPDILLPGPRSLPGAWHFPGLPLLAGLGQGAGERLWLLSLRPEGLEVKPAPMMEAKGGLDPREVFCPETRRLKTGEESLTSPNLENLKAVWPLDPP
In short: as §1

ETS2 = target: T7, ETS2 (Homo sapiens, UniProt P15036 1-469)
T7 sequence: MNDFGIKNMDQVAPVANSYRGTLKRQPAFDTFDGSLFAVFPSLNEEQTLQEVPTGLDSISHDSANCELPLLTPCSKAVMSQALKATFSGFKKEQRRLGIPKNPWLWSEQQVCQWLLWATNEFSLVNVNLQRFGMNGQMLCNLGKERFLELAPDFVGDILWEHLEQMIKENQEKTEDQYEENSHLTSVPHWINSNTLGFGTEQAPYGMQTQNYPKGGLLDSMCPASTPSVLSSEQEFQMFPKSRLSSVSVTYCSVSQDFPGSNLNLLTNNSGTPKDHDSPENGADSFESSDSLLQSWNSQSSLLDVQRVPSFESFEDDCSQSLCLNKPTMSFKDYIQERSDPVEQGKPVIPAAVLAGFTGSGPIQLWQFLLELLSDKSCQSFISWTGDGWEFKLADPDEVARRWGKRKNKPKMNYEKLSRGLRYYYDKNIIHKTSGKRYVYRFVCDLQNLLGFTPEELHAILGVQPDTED
In short: as §1

ETV7 = target: T8, ETV7 (Homo sapiens, UniProt Q9Y603 1-341)
T8 sequence: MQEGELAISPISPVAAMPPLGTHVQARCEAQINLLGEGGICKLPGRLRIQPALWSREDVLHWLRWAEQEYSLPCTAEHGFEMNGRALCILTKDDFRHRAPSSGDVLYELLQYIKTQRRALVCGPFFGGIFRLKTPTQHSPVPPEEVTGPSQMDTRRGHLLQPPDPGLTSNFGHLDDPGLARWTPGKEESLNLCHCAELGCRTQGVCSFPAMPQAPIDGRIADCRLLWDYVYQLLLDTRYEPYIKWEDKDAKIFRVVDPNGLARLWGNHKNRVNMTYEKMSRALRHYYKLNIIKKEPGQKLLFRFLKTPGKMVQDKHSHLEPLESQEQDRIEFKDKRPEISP
In short: as §1

ELK3 = target: T9, ELK3 (Homo sapiens, UniProt P41970 1-407)
T9 sequence: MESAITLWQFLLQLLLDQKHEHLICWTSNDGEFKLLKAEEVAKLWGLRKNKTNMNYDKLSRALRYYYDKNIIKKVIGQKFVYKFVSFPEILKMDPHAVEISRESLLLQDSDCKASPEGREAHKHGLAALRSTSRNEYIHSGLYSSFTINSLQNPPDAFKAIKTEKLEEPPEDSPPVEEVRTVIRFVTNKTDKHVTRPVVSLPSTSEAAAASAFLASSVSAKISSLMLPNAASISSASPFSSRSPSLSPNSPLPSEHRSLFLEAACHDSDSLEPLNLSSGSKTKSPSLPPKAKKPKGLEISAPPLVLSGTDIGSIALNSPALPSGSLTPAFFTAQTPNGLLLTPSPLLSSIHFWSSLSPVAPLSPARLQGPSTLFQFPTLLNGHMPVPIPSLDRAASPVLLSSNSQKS
In short: as §1

ELK4 = target: T10, ELK4 (Homo sapiens, UniProt P28324-2 1-405)
T10 sequence: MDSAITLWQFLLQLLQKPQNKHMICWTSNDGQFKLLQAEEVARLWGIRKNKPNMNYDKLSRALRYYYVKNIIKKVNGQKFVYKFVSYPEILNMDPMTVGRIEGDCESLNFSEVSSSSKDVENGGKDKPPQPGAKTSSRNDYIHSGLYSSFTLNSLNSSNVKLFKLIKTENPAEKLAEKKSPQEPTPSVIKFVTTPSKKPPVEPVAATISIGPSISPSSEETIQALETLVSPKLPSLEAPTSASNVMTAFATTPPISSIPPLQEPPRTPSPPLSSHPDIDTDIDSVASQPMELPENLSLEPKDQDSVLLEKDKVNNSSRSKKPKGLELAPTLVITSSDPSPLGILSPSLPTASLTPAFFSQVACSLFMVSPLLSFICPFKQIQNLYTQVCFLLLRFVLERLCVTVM
In short: as §1

ELF3 = target: T11, ELF3 (Homo sapiens, UniProt P78545 1-371)
T11 sequence: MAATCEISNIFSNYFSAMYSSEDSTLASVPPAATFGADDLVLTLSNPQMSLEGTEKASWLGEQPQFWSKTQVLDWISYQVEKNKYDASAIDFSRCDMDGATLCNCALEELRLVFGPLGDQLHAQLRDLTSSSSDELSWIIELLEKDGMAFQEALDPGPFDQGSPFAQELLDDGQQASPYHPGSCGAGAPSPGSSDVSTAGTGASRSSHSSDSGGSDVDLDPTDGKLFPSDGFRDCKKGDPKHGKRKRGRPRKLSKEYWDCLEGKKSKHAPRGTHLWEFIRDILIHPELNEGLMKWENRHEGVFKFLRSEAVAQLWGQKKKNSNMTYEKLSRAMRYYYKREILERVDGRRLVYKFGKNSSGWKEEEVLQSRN
In short: as §1

ETV6 = ETV6 (Homo sapiens, UniProt P41212 1-452)
ETV6, sequence (P41212 whole entry): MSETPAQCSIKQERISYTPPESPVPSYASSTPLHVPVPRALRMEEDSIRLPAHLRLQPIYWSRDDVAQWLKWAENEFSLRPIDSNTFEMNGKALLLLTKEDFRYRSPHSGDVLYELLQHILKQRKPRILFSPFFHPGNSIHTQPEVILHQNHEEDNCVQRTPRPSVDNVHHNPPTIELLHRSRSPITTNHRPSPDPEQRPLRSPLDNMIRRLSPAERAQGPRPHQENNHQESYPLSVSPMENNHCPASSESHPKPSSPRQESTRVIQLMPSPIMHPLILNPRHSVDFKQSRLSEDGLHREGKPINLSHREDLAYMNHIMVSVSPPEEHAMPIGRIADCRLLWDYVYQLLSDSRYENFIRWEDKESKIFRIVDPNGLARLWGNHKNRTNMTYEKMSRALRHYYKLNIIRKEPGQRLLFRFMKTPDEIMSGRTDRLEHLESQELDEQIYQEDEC
In short: as §1

Sequence: TAGACT
- binding signal (GABPA): 1.02 fold enrichment (6-mer frequency, TF over GST control)
- binding signal (ERG): 1.05 fold enrichment (6-mer frequency, TF over GST control)
- binding signal (ELF1): 1.09 fold enrichment (6-mer frequency, TF over GST control)
- binding signal (EHF): 1.04 fold enrichment (6-mer frequency, TF over GST control)
- binding signal (SPIC): 1.03 fold enrichment (6-mer frequency, TF over GST control)
- binding signal (ETV1): 1.02 fold enrichment (6-mer frequency, TF over GST control)
- binding signal (ERF): 1.07 fold enrichment (6-mer frequency, TF over GST control)
- binding signal (ETV3L): 1 fold enrichment (6-mer frequency, TF over GST control)
- binding signal (ETS2): 1.02 fold enrichment (6-mer frequency, TF over GST control)
- binding signal (ETV7): 1.05 fold enrichment (6-mer frequency, TF over GST control)

Sequence: TAAGGG
- binding signal (ELK3): 1.04 fold enrichment (6-mer frequency, TF over GST control)
- binding signal (SPIC): 1.18 fold enrichment (6-mer frequency, TF over GST control)
- binding signal (ELK4): 1.1 fold enrichment (6-mer frequency, TF over GST control)
- binding signal (ELF3): 1.09 fold enrichment (6-mer frequency, TF over GST control)
- binding signal (ETV1): 1.05 fold enrichment (6-mer frequency, TF over GST control)
- binding signal (ERF): 1.01 fold enrichment (6-mer frequency, TF over GST control)
- binding signal (ETS2): 1 fold enrichment (6-mer frequency, TF over GST control)
- binding signal (ETV6): 1.01 fold enrichment (6-mer frequency, TF over GST control)
